Source: PubChem BioAssay AID1571 (National Center for Advancing Translational Sciences (NCATS), 2009)
Inconclusive results are not listed. A call without a number means that no potency is given here. Calls of active or inactive are those of the source. Calls follow the shape of the dose curve; as a rule, active = well fitted curve in the direction sought with a large enough effect; inconclusive = small, poorly fitted or top-dose-only effect, or effect the other way; inactive = flat fitted curve, though single readings scatter.

Assay: Total Fluorescence Confirmation Counterscreen for Inhibitors of the Interaction of Thyroid Hormone Receptor and Steroid Receptor Coregulator 2, Fluorescein Fluoroprobe
Conditions: TRbeta/SRC2-fluorescein mix, total fluorescence interference; series mostly up to 92.2 µM
From the text: NIH Molecular Libraries Probe Production Network [MLPCN] NIH Chemical Genomics Center [NCGC] MLPCN Grant: DK058080 Assay Provider: R. Kip Guy, St. Jude Children's Research Hospital NCGC Assay Overview: Thyroid receptor (TR) regulates many homeostatic processes including basal metabolism, cardiovascular function, body weight, and lipid trafficking. TR modulators are potential therapeutics for obesity and hyperlipidemias but current thyroid analogs have undesirable side effects, particularly cardiac stimulation. To identify inhibitors that specifically prevent the interaction of TR with the steroid receptor coregulator 2 (SRC2), a fluorescence polarization assay was screened (Arnold et al., 2006). This assay detects interaction of the ligand-binding domain of human TRbeta with a fluorescein labeled SRC2 peptide, corresponding to a 20 amino acid region of the nuclear receptor interaction domain. Total fluorescence (555 nm excitation and 632 nm emission) was measured to identify potential fluorescent and light absorbing compounds. Such compounds may be artifacts that interfere with the fluorescence polarization assay. This assay is a confirmation assay for AID 1479. Arnold, L. A.; Estebanez-Perpina, E.; Togashi, M.; Shelat, A.; Ocasio, C. A.; McReynolds, A. C.; Nguyen, P.; Baxter, J. D.; Fletterick, R. J.; Webb, P.; Guy, R. K. A high-throughput screening method to identify small molecule inhibitors of thyroid hormone receptor coactivator binding. Sci STKE 2006, p 13.
NCGC Assay Protocol Summary: For screening, 5 uL/well 0.6 uM TRbeta and 20 nM SRC2 Fluorescein in protein buffer (20mM Tris hydrochloride, 100mM NaCl, 10% glycerol, 1mM EDTA, 0.01% NP-40, 1mM DTT, 1uM T3 and 5% DMSO) was dispensed into black solid 1536-well plates (Grenier) using a solenoid-based dispenser. Following transfer of 23 nL compound or DMSO vehicle by a pin tool, the plates were centrifuged 15 s at 1000 RPM and incubated 5 hr at ambient temperature. The plates were read by an Envision (Perkin Elmer) to detect fluorescence polarization of SRC2 Fluorescein (480 nm excitation and 535 nm emission). Data were normalized to unbound (all components except TRbeta) and bound SRC2 Fluorescein controls. Total fluorescence (TF) was calculated as follows: TF = S + 2P where S and P are fluorescence readings in the parallel and perpendicular channels, respectively. In this assay, we provide % activity data for each concentration as well as potencies for the active compounds.

Row | Compound | Potency | total fluorescence change, positive = fluorescent
1 | Cc1nc2ccccc2n2c(O)c(CC(=O)O)cc12 | 12.6 µM [fluorescent] (active) | 
2 | N#Cc1c(NC(=O)c2ccccc2Cl)n(Cc2ccccc2)c2nc3ccccc3nc12 | inactive | 
3 | COC(=O)/C(=C/Nc1ccc(O)cc1)[N+](=O)[O-] |  | 0.349% [at 5.76 µM] (inactive)
4 | Cc1ccc(OC(=S)Nc2ccc(O)cc2)cc1 | inactive | 
5 | COc1cc(C(c2c(C)[nH][nH]c2=O)c2c(C)[nH][nH]c2=O)ccc1OC(=O)c1ccccc1OC | inactive | 
6 | C/C(=C\C(=O)c1ccccc1)Nc1ccc(O)cc1 |  | 10.3% [at 11.6 µM] (inactive)
7 | CCc1ccc2c(c1)c1nc(C)sc1n2CC | inactive | 
8 | CCOc1cc(N2CCOCC2)c(OCC)cc1NC(C)C(=O)N1CCN(CC)CC1 (stereo not given) |  | 10.4% [at 11.6 µM] (inactive)
9 | CCOc1cc(C(c2c(C)[nH][nH]c2=O)c2c(C)[nH][nH]c2=O)ccc1OS(=O)(=O)c1ccc(C)cc1 | inactive | 
10 | Cn1c(CCN2CCCCC2)nc2cc(NS(=O)(=O)c3ccc(Cl)cc3)ccc21 |  | 13% [at 0.0112 µM] (inactive)
11 | CCN(C(=O)C1CCCN(c2ncnc3onc(-c4ccc(F)cc4)c23)C1)c1ccccc1 (stereo not given) | inactive | 
12 | COc1ccc2c(c1)-c1nc(/N=C/c3c(O)ccc4ccccc34)sc1CC2 |  | 29.6% [at 5.76 µM] (inactive)
13 | Cc1cccc(S(=O)(=O)c2cn(Cc3ccccc3)c3cc(N4CCC(C)CC4)c(F)cc3c2=O)c1 | inactive | 
14 | O=C1CNC(=S)N1c1nc(-c2ccccc2)cs1 |  | 7.24% [at 0.0112 µM] (inactive)
15 | Nc1cc(-c2ccncc2)c[nH]c1=O | inactive | 
16 | Nc1c(C(=O)NCc2ccco2)c2nc3ccccc3nc2n1CCc1ccccc1 | inactive | 
17 | COc1ccc(-c2nc(CS(=O)CC(=O)NCc3ccccn3)c(C)o2)cc1 (stereo not given) | 39.8 µM [fluorescent] (active) | 
18 | CN1N=C(C(C)(C)C)CC1=O | inactive | 
19 | Nc1cccnc1Sc1cc(Cl)c(Cl)cc1Cl | inactive | 
20 | COc1ccc2ccc3c(c2c1)N=CC1(O3)N(C)c2ccccc2C1(C)C (stereo not given) |  | -5.71% [at 0.0112 µM] (inactive)

Row | Compound | Potency | total fluorescence change, positive = fluorescent
21 | C=CCNC(=O)/C(C#N)=C/c1c(C)nn(-c2ccc(Cl)cc2)c1Cl | inactive | 
22 | O=C(Nc1nc2ccc(Cl)cc2s1)c1ccc(N2CCCCC2)c([N+](=O)[O-])c1 | inactive | 
23 | Cn1c(=O)[nH]c2nnc(-c3ccc(Cl)c(Cl)c3)nc2c1=O | inactive | 
24 | Cn1c(NNC(=O)c2c(F)cccc2F)cc(=O)n(C)c1=O | inactive | 
25 | CC(=O)NC1N=C(C)N(c2ccccc2)C1=O (stereo not given) | inactive | 
26 | C=CCNC(=O)/C(C#N)=C\c1cc(Cl)c(OCC)c(OC)c1 | inactive | 
27 | CCOc1ccc(NC(=O)C(c2ccccn2)N(C(=O)CCl)c2ccc(F)cc2)cc1 (stereo not given) |  | 17.5% [at 5.76 µM] (inactive)
28 | CCCc1cc(=O)[nH]c(=S)[nH]1 | inactive | 
29 | COc1ccc(C(=O)Oc2ccc(C(c3c(C)[nH][nH]c3=O)c3c(C)[nH][nH]c3=O)cc2OC)cc1 | inactive | 
30 | CN1c2ccccc2C(C)(C)C12C=Nc1c(ccc3ccccc13)O2 (stereo not given) | inactive | 
31 | Cc1ccc2c(CC(=O)Nc3c(C(=O)c4ccc(F)cc4)oc4ccccc34)coc2c1C | inactive | 
32 | CC(=O)c1cccc(NC(=O)COC(=O)c2ccc(S(C)(=O)=O)c([N+](=O)[O-])c2)c1 |  | 9.6% [at 11.6 µM] (inactive)
33 | CN(C(=S)Nc1cccnc1)c1ccc(O)cc1 | inactive | 
34 | Cc1c(C#N)c(O)n(CCO)c(=O)c1N=Nc1ccc2c(c1)COC2=O | inactive | 
35 | COC(=O)c1ccccc1-c1ccc(C(c2c(C)[nH][nH]c2=O)c2c(C)[nH][nH]c2=O)o1 |  | 15.2% [at 5.76 µM] (inactive)
36 | Nc1cnccc1C(=O)O | inactive | 
37 | COc1ccccc1Nc1cc2ccccc2c(=O)[nH]1 | 44.7 µM [fluorescent] (active) | 
38 | Cc1cc2c(NC(=O)Nc3ccccc3)cccc2nn1 |  | 9.99% [at 0.0112 µM] (inactive)
39 | CCOC(=O)c1cnc2nc(NCc3ccc(OC)c(OC)c3)[nH]n2c1=O | inactive | 
40 | O=c1cc(C23CC4CC(CC(C4)C2)C3)[nH][nH]1 | inactive | 
